Test results: PubChem BioAssay AID504332 (National Center for Advancing Translational Sciences (NCATS), 2011)
Among all 350,000 compounds or so, about 31,000 (8.9%) were called active. Inconclusive results (about 15%) are left out. The call rests on the fitted dose curve; in most records, active means well fitted inhibition curve with a large enough effect; inconclusive means small, poorly fitted or top-dose-only effect; inactive means no such curve, though single readings can be large or run the other way. Shown is part of a subset that was picked to be rich in actives. Entries that show only a call come without a potency.

Target: Histone-lysine N-methyltransferase EHMT2 (Homo sapiens) (UniProt Q96KQ7)
Test: qHTS Assay for Inhibitors of Histone Lysine Methyltransferase G9a; further: nearly all actives have a fitted effect of over 75% in size
Conditions: G9a H3K9 monomethylation, AlphaScreen, 2 h; series mostly up to 59 µM
Outline: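 Methyltransferase reactions run at room temperature for 2 h (20 nM enzyme, 500 nM biotin-H3K9 peptide, 20 uM SAM) after a 15 min compound preincubation; product detected by AlphaScreen beads and anti-H3K9me1 antibody.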
Potency means the concentration at half of the fitted maximal effect.

Chain of Histone-lysine N-methyltransferase EHMT2 (Homo sapiens) (Q96KQ7 913-1193 limits assumed): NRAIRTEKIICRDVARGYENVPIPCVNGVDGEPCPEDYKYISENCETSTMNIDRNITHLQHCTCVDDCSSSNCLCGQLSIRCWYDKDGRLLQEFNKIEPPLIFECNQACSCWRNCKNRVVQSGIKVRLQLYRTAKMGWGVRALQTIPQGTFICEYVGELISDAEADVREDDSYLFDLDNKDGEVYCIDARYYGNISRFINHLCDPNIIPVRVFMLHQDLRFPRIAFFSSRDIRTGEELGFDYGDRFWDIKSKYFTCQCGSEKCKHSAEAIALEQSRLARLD

SMILES | Potency | activity, negative = inhibition
COc1cc(C2C(C(=O)c3ccco3)=C(O)C(=O)N2c2cc(C)on2)ccc1OCc1ccccc1 (centres undefined) | inactive | 
Cc1cc(C)c(C)c(S(=O)(=O)N2CCN(C(=O)c3ccc4c(=O)n5c(nc4c3)CCC5)CC2)c1C |  | -30.4% [at 0.501 µM] (inactive)
O=c1[nH][nH]c(=O)c2cc(N3CCCC3)ccc12 | inactive | 
O=C(CN1CCN(c2ccccn2)CC1)NC1CCCCC1 | inactive | 
CNC(=O)C(=O)N/N=C/c1ccccn1 |  | -131% [at 12.7 µM] (inactive)
Cc1ccc(NC(=O)CN(C)C(=O)c2ccc(Br)o2)cc1 | inactive | 
CCOc1cccc2c1N[C@@H](c1ccc(C(=O)O)cc1)[C@H]1CC=C[C@@H]21 | 4.47 µM (active) | 
Cc1ccc2c(c1)-c1c(cnn1CC(=O)Nc1ccccc1C#N)CO2 | inactive | 
CCOCCc1nn2c(=O)cc(COC(=O)CNC(=O)c3ccc(C(C)(C)C)cc3)nc2s1 | inactive | 
CCOc1cc(/C=N/NC(=O)CN2CCCCC2)ccc1O | inactive | 
COc1ccc(CCNC(=O)c2cc(=O)c3c(C)cc(C)cc3o2)cc1OC | inactive | 
NC(=O)C1CCN(C(=O)c2cccc(NC(=O)c3nsc4ccccc34)c2)CC1 | inactive | 
Cc1ccc(NC(=O)c2cc(S(=O)(=O)NCCC3=CCCCC3)ccc2F)cc1C | inactive | 
COc1ccc(NC(=O)CN2CCCN(Cc3ccccc3)S2(=O)=O)cc1 | inactive | 
CCOC(=O)c1ccc(N2C(=O)CC(N3CCC(C(=O)OCC)CC3)C2=O)cc1 (centres undefined) | 35.5 µM (active) | 
Cc1nn(C(C)C(=O)NCCc2ccccc2)c(=O)c2c1sc1ccccc12 (centres undefined) | inactive | 
CC(=O)Nc1ccc(S(=O)(=O)N2CCN(C3CCCCCCC3)CC2)cc1 | inactive | 
CC[n+]1cc(C)ccc1/C=C/c1ccc(N(C)C)cc1 | 6.31 µM (active) | 
Cc1ccccc1CN1C(=O)c2ccccc2Sc2ccc(C(=O)NCCCN3CCOCC3)cc21 | inactive | 
Oc1ccc(N2CCN(C(=S)NCc3ccccc3)CC2)cc1 | 10 µM (active) | 
CCCCn1c(SCC(=O)N2CCOCC2)nc2c1c(=O)n(C)c(=O)n2C | inactive | 
O=C(NCc1ccccc1)c1cc(-c2cccc(Cl)c2)on1 | inactive | 
CCNC(=O)Cn1nc(C)n2c(cc3c(OC)cccc32)c1=O | inactive | 
CCN1N=C(c2ccccc2)CCC1=O |  | 21.7% [at 0.501 µM] (inactive)

SMILES | Potency | activity, negative = inhibition
CCOc1ccccc1NC(=O)Cn1c(=O)n(Cc2ccco2)c(=O)c2sc3ccccc3c21 | inactive | 
O=C(CSc1ncc(S(=O)(=O)c2ccc(Br)cc2)c(=O)[nH]1)Nc1ccc2c(c1)OCCO2 | inactive | 
Cc1sc2ncnc(SCC(=O)Nc3ccc(CN4CCCC4)cc3)c2c1C |  | 10.2% [at 12.7 µM] (inactive)
C=CCn1c(SCn2nnc3ccccc3c2=O)nnc1-c1ccc(Cl)cc1 | 44.7 µM (active) | 
COc1ccc(N=C(C)c2sc3ccccc3c2O)cc1 | inactive | 
COc1ccc(N2C(=O)CC(Sc3n[nH]c(-c4ccc(C)cc4)n3)C2=O)cc1 (centres undefined) | 1.58 µM (active) | 
COc1ccccc1/C=C/c1nc(C#N)c(NC(C)c2ccccc2)o1 (centres undefined) | inactive | 
O=C(CN1CCN(c2ccccn2)CC1)Nc1ccc(Br)cc1 | inactive | 
CC1CCCN(C(=O)c2ccc3c(c2)C(=O)N(CCC2=CCCCC2)C3=O)C1 (centres undefined) | 39.8 µM (active) | 
O=C(CC1C(=O)NCCN1Cc1ccc(-c2ccccc2)cc1)NCC1CCOCC1 (centres undefined) |  | -23.9% [at 102 µM] (inactive)
CC(=O)Nc1ccc(-c2csc(NC(=O)Nc3ccccc3)n2)cc1 | 44.7 µM (active) | 
COc1ccc(OCCCC(=O)Nc2cccc(S(=O)(=O)N3CCCCCC3)c2)cc1 |  | -48.2% [at 12.7 µM] (inactive)
Cc1cccc(Cn2c(SCCO)nc3c2c(=O)n(C)c(=O)n3C)c1 | inactive | 
CCOc1cc(/C=C(\C#N)c2nc(-c3cccs3)c(NC(C)=O)s2)ccc1O | inactive | 
Cc1ccc(C2=NN(C(=O)CSc3nc(N)cc(N)n3)C(c3ccco3)C2)cc1 (centres undefined) | 50.1 µM (active) | 
CC(=O)Nc1cc(C(=O)O)ccc1S(=O)(=O)c1ccc(Cl)cc1 | 50.1 µM (active) | 
O=C(O)c1cccc2c1C(=O)N(C1CCCC1)C2 | inactive | 
Cc1ccc(C(=O)NC(=S)NCCN2CCOCC2)cc1 | inactive | 
Cc1cc(OC(C)C(=O)Nc2sc3c(c2C(N)=O)CCCC3)ccc1Cl (centres undefined) | inactive | 
CC(C)c1c(O)nc(SCCOc2ccc(Cl)cc2)[nH]c1=O | inactive | 
CCOc1cc(/C=C2/C(=N)N3OC(C)=CC3=NC2=O)ccc1OC | inactive | 
CCCCN(C(=O)c1ccc2ccccc2c1)c1c(N)n(CCCC)c(=O)[nH]c1=O | inactive | 
Cc1cc(C)nc(N/N=C/c2ccc([N+](=O)[O-])o2)n1 | inactive | 
CCN(CC)c1ccc(NC(=O)Cn2nc3c(cc2=O)CCCC3)c(C)c1 | 11.2 µM (active) | 

SMILES | Potency | activity, negative = inhibition
CCCCC[C@H]1CN(C2CCCCC2)C(=O)[C@@H]1CC(=O)NCc1ccc(OC)cc1 | inactive | 
Cc1ccccc1CSc1nc2c([nH]c3ccccc32)c(=O)n1C | inactive | 
Cc1ccc(Cl)cc1NC(=O)CSc1nc2ccccc2nc1Cc1ccccc1 | inactive | 
Cc1cccc(-n2ncc(C(=O)N3CCN(c4ccc(Cl)cc4)CC3)c2C2CCN(C(=O)OC(C)(C)C)CC2)c1 | inactive | 
COc1ccc(/C=C2/C(=O)N(c3ccccc3)N=C2C)c(OC)c1 | 20 µM (active) | 
CCOCCCNC(=O)C(NC(=O)CNC(=O)c1ccccc1)c1ccc(C)cc1 (centres undefined) | inactive | 
Cc1csc(SCC(=O)Nc2sccc2C#N)n1 | inactive | 
COc1cc(C(=O)N/C(=C\c2cn(C)c3ccccc23)C(=O)N2CCOCC2)cc(OC)c1OC | inactive | 
Fc1cc(F)c2nc(Nc3nc4c(F)cccc4s3)sc2c1 | inactive | 
CC1CCN(C(=O)COC(=O)CCC(=O)c2cccs2)CC1 | inactive | 
O=C(COc1ccc(Cl)cc1)NC(=S)Nc1ccccc1N1CCOCC1 | inactive | 
COc1cccc(/C=N/NC(=O)c2[nH]nc3c2CCc2ccccc2-3)c1O | 50.1 µM (active) | 
CC(=O)Nn1cc2c(=O)n(C)c(=O)n(C)c2c1 | 35.5 µM (active) | 
Brc1ccc2nc(N3CCCC3)sc2c1 | inactive | 
O=S(=O)(NCc1ccccc1Br)c1ccccc1Br |  | 7.86% [at 2.33 µM] (inactive)
O=C(O)c1ccc(NS(=O)(=O)c2ccc3c(c2)C(=O)c2cc(S(=O)(=O)Nc4ccc(C(=O)O)cc4)ccc2-3)cc1 | 50.1 µM (active) | 
Cc1ccc(-n2nc3cc(Cl)c(NC(=O)c4ccco4)cc3n2)cc1 | inactive | 
CC(C)CCN1NC2(CCC(C)CC2)NC1=S (centres undefined) | 11.2 µM (active) | 
COC(=O)c1sc(=S)n(-c2ccc(Cl)cc2)c1C | inactive | 
COc1cc(C(=S)NCc2ccccc2)cc(Br)c1O | 2.51 µM (active) | 
CCCN(CCC)C(=S)Nc1cc(C(=O)OC)ccc1C(=O)OC |  | 4.81% [at 102 µM] (inactive)
O=C(Nc1ccon1)c1nc[nH]c1C(=O)NCc1ccccc1 |  | 4.11% [at 0.501 µM] (inactive)
CCCCN=C1C([N+](=O)[O-])=CC=C2C1=NC1(CCCCC1)N2O | 11.2 µM (active) | 
Cc1cc(C(=O)N/N=C\C(Br)=C\c2ccccc2)c(C)o1 |  | -42.4% [at 102 µM] (inactive)

SMILES | Potency | activity, negative = inhibition
COc1ccccc1CNC(=O)CSc1nc(=O)n(Cc2ccncc2)c2c1CCC2 |  | 3.71% [at 102 µM] (inactive)
COC(=O)c1ccc(NC(=O)CCc2c(C)nn(-c3ccc(N4CCCC4)nn3)c2C)cc1 | inactive | 
NS(=O)(=O)c1ccc(NC(=O)COC(=O)c2ccc(Cl)nc2)cc1 | inactive | 
CCc1nn(CC(=O)Nc2cccc(C)c2C)c(=O)c2cc3sccc3n12 | inactive | 
COc1cccc(NC(=S)NCc2ccco2)c1 | inactive | 
Cc1ccc(C)c2sc(NC(=O)c3ccc(S(=O)(=O)N4CCCC4)cc3)nc12 | inactive | 
CC(C)c1ccccc1OCC(O)CN(CC(O)COc1cccc2ccccc12)C(C)C (centres undefined) | inactive | 
COc1cc(C(=O)NCC(=O)N2CC=C(c3ccccc3)CC2)cc(OC)c1OC |  | -27.5% [at 102 µM] (inactive)
Cc1ccc(CCNC(=O)c2ccc3c(c2)N(Cc2cc(C)ccc2C)C(=O)c2ccccc2S3=O)cc1 (centres undefined) | inactive | 
COc1cccc2c1cc1c(=O)n(CC(=O)N3CCN(c4ccccc4)CC3)nc(C)n12 | inactive | 
CC(C)(C)OC(=O)NCCCCCC(=O)N/N=C/c1coc2ccccc2c1=O | inactive | 
COc1ccc2oc(C(=O)NCC(Cc3ccccc3)N(C)C)c(C)c2c1 (centres undefined) | inactive | 
O=C(CCCN1C(=O)/C(=C/c2cccs2)SC1=S)Nc1ccc(O)cc1 | inactive | 
O=C(NCC(c1cccnc1)N1CCc2ccccc21)c1cccc(C(F)(F)F)c1 (centres undefined) | inactive | 
CS(=O)(=O)c1ccc2nc(NC(=O)CN3CCCCCC3)sc2c1 | 17.8 µM (active) | 
CC1CCN(c2nc3ccc(C(=O)N4CCN(c5ccccc5)CC4)cc3s2)CC1 | inactive | 
CN(C)CC(C)(C)CNC(=O)c1cc(Br)cc(Br)c1O |  | -26.2% [at 102 µM] (inactive)
COc1ccc(NC(=O)CCCc2nnc3n(CCC(C)C)c(=O)c4sccc4n23)c(OC)c1 | inactive | 
CCOC(=O)c1ccc(CSc2nnc3cc(C)c4ccccc4n23)cc1 | inactive | 
CCOc1cc(-c2noc(CCC(=O)N3CCOCC3)n2)ccc1OC | inactive | 
O=C(CN1CCCCCC1)Nc1ccc(Br)cc1Br | inactive | 
Cc1ccc(Cn2cc(CCC(=O)NCc3ccc(OC(C)C)cc3)c3ccccc32)cc1 | inactive | 
